“And” between values parts separate entries of the source, which are not always exact repeats. Equal values may be shown once. Inconclusive results are not listed. The source made the active and inactive calls. The call rests on the fitted dose curve; in most records, active means well fitted curve in either direction with a large enough effect; inconclusive means small, poorly fitted or top-dose-only effect; inactive means no such curve, though single readings can be large or run the other way.
Target: Lysosomal alpha-glucosidase (Homo sapiens) (UniProt P10253)
Test: Confirmation of Inhibitors and Activators of Human alpha-Glucosidase From Spleen Homogenate;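 on Potency: fluorescence of 4-methylumbelliferone released from a fluorogenic glucopyranoside substrate at pH 5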; on activity change, both directions: 0% is about no effect
Conditions: alpha-glucosidase enzyme activity; series mostly up to 60.5 µM; activity change, both directions: at the top concentration
In short: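 Compounds titrated against spleen-homogenate alpha-glucosidase, pH 5.0, 1 mM 4-MU-glucoside substrate, 37 C for 40 min. Fluorescence after pH 10 stop, normalised to no-enzyme and enzyme controls; Hill-equation AC50.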
Potency means the concentration at half of the fitted maximal effect.

Potency, active:
CCCN1CNc2c(c(=O)[nH]c(=S)n2CCc2cccc(Cl)c2)C1 12.6 µM
CCCN1CNc2c(c(=O)[nH]c(=S)n2CCc2ccc(C)cc2C)C1 39.8 µM
COc1ccc(CCn2c3c(c(=O)[nH]c2=S)CN(c2ccccc2)CN3)cc1OC 8.91 µM
CC(=O)c1ccc(N2CCN(S(=O)(=O)c3cc4c(cc3Cl)NC(=O)C4)CC2)cc1 1.83 µM [inhibitor] and 5.17 µM [inhibitor]

Activity change, both directions, inactive:
CCCC1(C)Nc2ccccc2-c2nc3ccccc3n21 (stereo unspecified) 19.2% [at 31.5 µM]
CCCN1CNc2c(c(=O)[nH]c(=S)n2-c2ccc(Cl)cc2)C1 -3.54% [at 31.5 µM]
COc1cc(/C=C/c2ccc3ccccc3n2)cc(OC)c1O 2.21%
O=C(O)c1c(-c2ccccc2)c2oc3ccccc3c2[nH]c1=O 5.29% [at 31.5 µM]
CC(=O)Oc1ccc2cc(-c3nc(-c4ccccc4)c(C)s3)c(=O)oc2c1 2.9%
COC(=O)c1ccc(S(=O)(=O)N2CCOCC2)cc1 -1.83%
CC1=C(C(=O)OC(C)C)C(c2cccc([N+](=O)[O-])c2)n2c(cc(=O)[nH]c2=S)N1 (stereo unspecified) 0.195% [at 31.5 µM]
Cc1[nH]n(C(N)=S)c(=O)c1N=Nc1ccc2ccccc2c1 1.19%
CNC(=S)/N=C(\Nc1ccc(C)cc1)c1ccccc1 3.12% [at 31.5 µM]
O=C(NC(C(=O)c1ccccc1)n1ccc(=O)[nH]c1=O)c1ccccc1 (stereo unspecified) -4.26% [at 31.5 µM]
CC(=O)c1ccc(N2CCN(S(=O)(=O)c3ccc4c(c3)CCCN4C(C)=O)CC2)cc1 1.99%
COc1ccc(CCc2c[nH]c(=O)c3cncnc23)cc1OC 0.974%
Clc1ncc(C#Cc2ccccc2)c2ncncc12 3.9%
Nc1ccccc1N=Cc1ccc(-c2cccc(Cl)c2)o1 17.3%
Cc1ccc(-c2cc(C(=O)N/N=C/c3c(C)nn(-c4ccccc4)c3C)n[nH]2)s1 2.38%
CC(=O)Nc1ccc(S(=O)(=O)/N=C2/NC(=O)/C(=C\c3ccco3)S2)cc1 1.22% [at 31.5 µM]
O=C(Cn1c(=O)[nH]n(-c2ccccc2)c1=O)N1CCCc2ccccc21 0.235% [at 31.5 µM]
COc1ccc2cc(C#N)c(=O)oc2c1 6.52%
CC(=O)c1ccc(N2CCN(S(=O)(=O)c3ccc(N4CCCC4=O)cc3)CC2)cc1 0.125%
N#Cc1c(-c2cccs2)cc(-c2cccnc2)nc1N 27.4% [at 31.5 µM]
N#CCCN1CCN(S(=O)(=O)c2ccc(S(=O)(=O)N3CCOCC3)cc2)CC1 -6.93%
O=S(=O)(c1ccccc1F)N1CCOCC1 -1.74%
O=C(/C=C/c1ccc(O)c(O)c1)c1ccc(O[C@@H]2O[C@H](CO)[C@@H](O)[C@H](O)[C@H]2O)c(O)c1O -46.4%
Cc1ccc(C(=O)c2sc3c(c2N)c(=O)[nH]c(=O)n3CCc2ccccc2)cc1 -3.39% [at 31.5 µM]
COc1cc2c(cc1OC)-c1cc(OCc3ccccc3Cl)nc(=O)n1CC2 -3.52% [at 31.5 µM]
O=C(Nc1ccc(OCC(=O)N2CCN(S(=O)(=O)c3ccccc3)CC2)cc1)c1ccco1 -14.1%
CCOC(=O)N1CCN(c2cc(N(C)CCO)c([N+](=O)[O-])c3nonc23)CC1 -2.42%
COCCn1c(=NC(=O)c2ccc3c(c2)OCO3)c(C#N)cc2c(=O)n3cccc(C)c3nc21 3.39% [at 31.5 µM]
CCc1sc(-c2cc3cc(Cl)ccc3oc2=O)nc1-c1ccccc1 19.5%
Clc1ccc(Nc2ncnc3ccc(Br)cc23)cc1 1.29% [at 31.5 µM]
Cc1ccc(-c2nc(-c3cc4ccccc4oc3=O)sc2C)cc1 5.61%
O=S(=O)(c1ccccc1Cl)N1CCOCC1 2.5%

Reference: PubChem BioAssay AID2113 (National Center for Advancing Translational Sciences (NCATS), 2009)
